Results filed as inconclusive are left out. Calls of active or inactive are those of the source. How the source made its calls, unless noted: active means hit-call score of the fitted dose curve at least 0.9, where 1 is the maximum; inconclusive means response in the unintended direction; inactive means score below 0.9.
Assays:
[1] = target: Retinoic acid receptor RXR-alpha (Homo sapiens) (UniProt P19793); assay: ATG_RXRa_TRANS: Attagene TRANS-FACTORIAL HepG2 Assay for human Retinoid X Receptor alpha (RXRa) (AID 2283012)
Procedure, shortened: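 Measures exogenous chimeric NR-GAL4 activity in transfected HepG2 liver cells after 24 h of dosing. Induced reporter mRNA was detected by RT-PCR with capillary electrophoresis, and gain of signal was analysed against DMSO.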

[2] = target: human Retinoid X Receptor beta (RXRb), RXRB (gene 6257) (UniProt P28702); assay: ATG_RXRb_TRANS: Attagene TRANS-FACTORIAL HepG2 Assay for human Retinoid X Receptor beta (RXRb) (AID 2283013)
Procedure, shortened: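 Chimeric receptor-Gal4 activity was assessed in transiently transfected human HepG2 cells after 24 h exposure. Transcripts from GAL4-UAS reporters were quantified by fluorescent RT-PCR and capillary electrophoresis, with DMSO as negative control and baseline.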

[3] = target: human Thyroid Receptor alpha (THRa1), THRA (gene 7067) (UniProt P10827); assay: ATG_THRa1_TRANS: Attagene TRANS-FACTORIAL HepG2 Assay for human Thyroid Receptor alpha (THRa1) (AID 2283014)
Procedure, shortened: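 Reporter transcript induction, read by capillary electrophoresis of 6-FAM-labelled RT-PCR products, reflects activity of a transfected THRa1-Gal4 fusion in HepG2 liver cells. Cells were dosed for 24 h; activity was fitted in the positive direction against DMSO.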

[4] = target: human Vitamin D Receptor (VDR), VDR (gene 7421) (UniProt P11473); assay: ATG_VDR_TRANS: Attagene TRANS-FACTORIAL HepG2 Assay for human Vitamin D Receptor (VDR) (AID 2283022)
Procedure, shortened: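 Steps: transfect HepG2 with GAL4-UAS-driven reporter constructs; dose compounds 24 h; isolate RNA, reverse-transcribe, PCR-amplify with 6-FAM-labelled primer extension and HpaI digestion; quantify fragments by capillary electrophoresis relative to DMSO.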

[5] = read-out: E-selectin (Homo sapiens) (UniProt P16581); assay: BSK_3C_Eselectin: BioMAP Diversity Plus: 3C Assay for Eselectin Biomarker Activity (AID 2283015; active means hit-call score of the fitted dose curve at least 0.9, where 1 is the maximum; inactive means score below 0.9); conditions: primary human endothelial cells (HUVEC); actives raise or lower the signal
Procedure, shortened: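 ELISA read-out of E-selectin on endothelial monolayers after 24 h chemical treatment. Human umbilical vein primary cells served as the system, with DMSO defining baseline activity for bidirectional fitting.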

[6] = read-out: Interleukin-1 alpha (IL1a), IL1A (gene 3552); assay: BSK_BE3C_IL1a: BioMAP Diversity Plus: BE3C Assay for Interleukin-1 alpha (IL1a) Biomarker Activity (AID 2283016; active means hit-call score of the fitted dose curve at least 0.9, where 1 is the maximum; inactive means score below 0.9); conditions: primary human bronchial epithelial cells; actives raise or lower the signal
Procedure, shortened: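 Signal from IL-1a ELISA, taken 24 h after chemical dosing of human bronchial epithelial cells, is compared with DMSO as baseline using bidirectional curve fitting.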

[7] = read-out: Monocyte Chemoattractant Protein-1 (MCP1), CCL2 (gene 6347); assay: BSK_3C_MCP1: BioMAP Diversity Plus: 3C Assay for Monocyte Chemoattractant Protein-1 (MCP1) Biomarker Activity (AID 2283017; active means hit-call score of the fitted dose curve at least 0.9, where 1 is the maximum; inactive means score below 0.9); conditions: primary human endothelial cells (HUVEC); actives raise or lower the signal
Procedure, shortened: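 ELISA read-out of MCP-1 from human umbilical vein endothelial cell cultures harvested 24 h post-dosing. Gain or loss of signal was fitted relative to DMSO.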

[8] = read-out: Monocyte Chemoattractant Protein-1 (MCP1), CCL2 (gene 6347); assay: BSK_4H_MCP1: BioMAP Diversity Plus: 4H Assay for Monocyte Chemoattractant Protein-1 (MCP1) Biomarker Activity (AID 2283018; active means hit-call score of the fitted dose curve at least 0.9, where 1 is the maximum; inactive means score below 0.9); conditions: primary human endothelial cells (HUVEC); actives raise or lower the signal
Procedure, shortened: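 Endothelial cells from umbilical vein were treated with test chemical, then after 24 h MCP-1 levels were quantified by ELISA; endpoint values came from bidirectional fitting with DMSO as baseline of activity.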

[9] = read-out: Human Leukocyte Antigen - DR isotype (HLADR), HLA-DRA (gene 3122); assay: BSK_3C_HLADR: BioMAP Diversity Plus: 3C Assay for Human Leukocyte Antigen - DR isotype (HLADR) Biomarker Activity (AID 2283019; active means hit-call score of the fitted dose curve at least 0.9, where 1 is the maximum; inactive means score below 0.9); conditions: primary human endothelial cells (HUVEC); actives raise or lower the signal
Procedure, shortened: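 ELISA readout of surface HLA-DR on human umbilical vein endothelium, taken 24 h after chemical treatment. Gain- and loss-of-signal were both fitted relative to DMSO.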

[10] = read-out: Interleukin-8 (IL8), CXCL8 (gene 3576); assay: BSK_3C_IL8: BioMAP Diversity Plus: 3C Assay for Interleukin-8 (IL8) Biomarker Activity (AID 2283020; active means hit-call score of the fitted dose curve at least 0.9, where 1 is the maximum; inactive means score below 0.9); conditions: primary human endothelial cells (HUVEC); actives raise or lower the signal
Procedure, shortened: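 Endothelial primary cells of human umbilical vein origin are dosed with chemical; after 24 h the IL-8 biomarker is measured by ELISA, and concentration–response is fitted in both directions versus DMSO.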

[11] = read-out: Monokine induced gamma interferon (MIG), CXCL9 (gene 4283); assay: BSK_3C_MIG: BioMAP Diversity Plus: 3C Assay for Monokine induced gamma interferon (MIG) Biomarker Activity (AID 2283021; active means hit-call score of the fitted dose curve at least 0.9, where 1 is the maximum; inactive means score below 0.9;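 on AC50: MIG protein level measured by immunoassay in the treated endothelial cultures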); conditions: primary human endothelial cells (HUVEC); actives raise or lower the signal
Procedure, shortened: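 Endothelial primary cells (human umbilical vein) are dosed with test chemical in the 3C system. MIG levels are measured by ELISA at 24 h and fitted in both directions relative to DMSO.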

[12] = BSK_3C_SRB: Viability Assessment in the BioMAP Diversity Plus: 3C Assay (AID 2283023; active means hit-call score of the fitted dose curve at least 0.9, where 1 is the maximum; inactive means score below 0.9;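 further: fitted both ways against DMSO so a hit may be signal rise or drop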); conditions: primary human endothelial cells (HUVEC)
Procedure, shortened: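 Absorbance at 560 nm of sulforhodamine B-stained (0.1%) total protein served as a cytotoxicity readout in human umbilical vein endothelial cells, 24 h after chemical treatment. Signal was fitted bidirectionally relative to DMSO.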

[13] = read-out: Matrix Metallopeptidase 1 (MMP1), MMP1 (gene 4312); assay: BSK_BE3C_MMP1: BioMAP Diversity Plus: BE3C Assay for Matrix Metallopeptidase 1 (MMP1) Biomarker Activity (AID 2283024; active means hit-call score of the fitted dose curve at least 0.9, where 1 is the maximum; inactive means score below 0.9); conditions: primary human bronchial epithelial cells; actives raise or lower the signal
Procedure, shortened: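 MMP1 signal, measured by ELISA after a 24 h chemical exposure of human primary bronchial epithelial cells, is analysed with bidirectional fitting using DMSO as negative control.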

[14] = BSK_3C_Vis: BioMAP Diversity Plus: 3C Assay for Morphology Visualization (AID 2283025; active means hit-call score of the fitted dose curve at least 0.9, where 1 is the maximum; inactive means score below 0.9;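 further: fitted both ways so gain or loss versus DMSO counts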); conditions: primary human endothelial cells (HUVEC)
Procedure, shortened: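 Morphology read by light microscopy serves as a background control for the multiplexed 3C assay in human umbilical vein endothelial cells, taken 24 h after dosing, with DMSO as the negative control and bidirectional curve fitting.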

[15] = read-out: Pselectin, SELP (gene 6403); assay: BSK_4H_Pselectin: BioMAP Diversity Plus: 4H Assay for Pselectin Biomarker Activity (AID 2283026; active means hit-call score of the fitted dose curve at least 0.9, where 1 is the maximum; inactive means score below 0.9); conditions: primary human endothelial cells (HUVEC); actives raise or lower the signal
Procedure, shortened: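 Endothelial primary cells (human umbilical vein) are dosed, incubated 24 h, and assayed for surface P-selectin by ELISA; responses in either direction are fitted relative to the DMSO negative control.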

[16] = BSK_4H_SRB: Viability Assessment in the BioMAP Diversity Plus: 4H Assay (AID 2283027; active means hit-call score of the fitted dose curve at least 0.9, where 1 is the maximum; inactive means score below 0.9;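 further: cells exposed to compound for 24 h before staining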;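 on AC50: curves fitted both ways versus DMSO so AC50 may be loss or gain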); conditions: primary human endothelial cells (HUVEC)
Procedure, shortened: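 Cytotoxicity read-out in primary human endothelial cells: after 24 h compound exposure, cells were TCA-fixed (10%), stained with 0.1% SRB and absorbance taken at 560 nm. Values fitted in both directions relative to DMSO.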

[17] = BSK_BE3C_SRB: Viability Assessment in the BioMAP Diversity Plus: BE3C Assay (AID 2283028; active means hit-call score of the fitted dose curve at least 0.9, where 1 is the maximum; inactive means score below 0.9;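 on AC50: fitted both ways so AC50 may mark signal gain or loss versus DMSO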); conditions: primary human bronchial epithelial cells
Procedure, shortened: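 Cells (human bronchial epithelial, primary) are treated with chemicals, and after 24 h the parallel cultures are fixed in 10% TCA. These are then stained with 0.1% SRB and read at 560 nm. Gain or loss of signal is fitted relative to DMSO.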

[18] = read-out: Thrombomodulin, THBD (gene 7056); assay: BSK_3C_Thrombomodulin: BioMAP Diversity Plus: 3C Assay for Thrombomodulin Biomarker Activity (AID 2283029; active means hit-call score of the fitted dose curve at least 0.9, where 1 is the maximum; inactive means score below 0.9); conditions: primary human endothelial cells (HUVEC); actives raise or lower the signal
Procedure, shortened: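 Endothelial cells from umbilical vein are dosed with test chemical and incubated 24 h. Thrombomodulin is then quantified by ELISA, with DMSO serving as negative control and activity baseline.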

[19] = read-out: Urokinase-type plasminogen activator receptor (uPAR), PLAUR (gene 5329); assay: BSK_4H_uPAR: BioMAP Diversity Plus: 4H Assay for Urokinase-type plasminogen activator receptor (uPAR) Biomarker Activity (AID 2283030; active means hit-call score of the fitted dose curve at least 0.9, where 1 is the maximum; inactive means score below 0.9); conditions: primary human endothelial cells (HUVEC); actives raise or lower the signal
Procedure, shortened: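 Cell-surface uPAR ELISA signal, measured 24 h after dosing human umbilical vein endothelial cells, was analyzed with bidirectional fitting relative to DMSO. Parallel SRB staining of total protein tracked overt cytotoxicity.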

[20] = read-out: Vascular endothelial growth factor receptor 2 (Homo sapiens) (UniProt P35968); assay: BSK_4H_VEGFRII: BioMAP Diversity Plus: 4H Assay for Vascular endothelial growth factor receptor 2 (VEGFR2) Biomarker Activity (AID 2283031; active means hit-call score of the fitted dose curve at least 0.9, where 1 is the maximum; inactive means score below 0.9;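 on AC50: cell-surface VEGFR2 protein level quantified by ELISA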); conditions: primary human endothelial cells (HUVEC); actives raise or lower the signal
Procedure, shortened: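 ELISA read-out of VEGFRII in primary human umbilical vein endothelium, taken 24 h after chemical treatment. Responses are expressed relative to DMSO, with bidirectional fitting.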

Measured: AC50

E-selectin (Homo sapiens), sequence (P16581 whole entry, looked up): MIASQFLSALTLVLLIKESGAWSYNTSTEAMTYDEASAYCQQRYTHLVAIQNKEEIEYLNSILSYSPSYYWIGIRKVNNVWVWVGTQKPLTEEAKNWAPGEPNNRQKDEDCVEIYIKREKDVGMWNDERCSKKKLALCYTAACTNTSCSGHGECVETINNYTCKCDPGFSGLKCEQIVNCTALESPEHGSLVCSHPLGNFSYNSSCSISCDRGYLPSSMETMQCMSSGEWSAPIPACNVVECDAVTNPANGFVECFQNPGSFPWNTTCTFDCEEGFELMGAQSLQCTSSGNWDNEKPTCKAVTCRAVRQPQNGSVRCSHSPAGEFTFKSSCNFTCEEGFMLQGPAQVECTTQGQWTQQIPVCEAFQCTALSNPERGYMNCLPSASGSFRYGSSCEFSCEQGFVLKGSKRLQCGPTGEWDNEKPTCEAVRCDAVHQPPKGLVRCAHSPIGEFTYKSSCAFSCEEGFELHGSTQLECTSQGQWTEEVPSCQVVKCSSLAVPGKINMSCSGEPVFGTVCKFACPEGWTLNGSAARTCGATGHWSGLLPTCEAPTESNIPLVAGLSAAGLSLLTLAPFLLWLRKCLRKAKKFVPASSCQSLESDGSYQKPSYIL
human Thyroid Receptor alpha (THRa1), THRA (gene 7067), sequence (P10827 whole entry, looked up, the tested form may be a part): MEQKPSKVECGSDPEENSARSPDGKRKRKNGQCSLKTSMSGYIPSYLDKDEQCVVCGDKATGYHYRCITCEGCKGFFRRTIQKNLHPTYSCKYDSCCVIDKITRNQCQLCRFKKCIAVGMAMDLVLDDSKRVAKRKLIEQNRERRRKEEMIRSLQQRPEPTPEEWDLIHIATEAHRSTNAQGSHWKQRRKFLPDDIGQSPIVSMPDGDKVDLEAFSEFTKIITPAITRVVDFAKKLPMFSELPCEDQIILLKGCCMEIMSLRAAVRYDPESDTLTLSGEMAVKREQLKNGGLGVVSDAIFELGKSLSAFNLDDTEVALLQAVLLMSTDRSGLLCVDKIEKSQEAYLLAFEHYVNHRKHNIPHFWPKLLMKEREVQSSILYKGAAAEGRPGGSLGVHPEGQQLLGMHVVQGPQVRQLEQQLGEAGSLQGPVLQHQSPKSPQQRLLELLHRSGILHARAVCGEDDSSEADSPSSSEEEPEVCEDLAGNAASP
human Retinoid X Receptor beta (RXRb), RXRB (gene 6257), sequence (P28702 whole entry, looked up, the tested form may be a part): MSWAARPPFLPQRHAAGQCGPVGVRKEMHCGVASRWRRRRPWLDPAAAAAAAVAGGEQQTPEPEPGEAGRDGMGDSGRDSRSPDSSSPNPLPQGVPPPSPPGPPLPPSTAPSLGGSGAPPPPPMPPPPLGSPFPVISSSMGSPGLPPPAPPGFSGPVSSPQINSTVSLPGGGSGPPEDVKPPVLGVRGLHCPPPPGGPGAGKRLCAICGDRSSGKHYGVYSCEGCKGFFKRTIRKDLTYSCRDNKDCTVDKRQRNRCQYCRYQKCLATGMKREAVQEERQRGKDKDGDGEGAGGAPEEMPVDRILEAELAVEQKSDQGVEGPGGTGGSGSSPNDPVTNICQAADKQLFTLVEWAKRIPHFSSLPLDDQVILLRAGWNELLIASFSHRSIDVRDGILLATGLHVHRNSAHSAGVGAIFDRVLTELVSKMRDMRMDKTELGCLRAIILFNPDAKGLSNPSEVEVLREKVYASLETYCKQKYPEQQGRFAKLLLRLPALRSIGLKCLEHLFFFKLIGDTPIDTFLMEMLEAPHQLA
Retinoic acid receptor RXR-alpha (Homo sapiens), sequence (P19793 whole entry, looked up, the tested form may be a part): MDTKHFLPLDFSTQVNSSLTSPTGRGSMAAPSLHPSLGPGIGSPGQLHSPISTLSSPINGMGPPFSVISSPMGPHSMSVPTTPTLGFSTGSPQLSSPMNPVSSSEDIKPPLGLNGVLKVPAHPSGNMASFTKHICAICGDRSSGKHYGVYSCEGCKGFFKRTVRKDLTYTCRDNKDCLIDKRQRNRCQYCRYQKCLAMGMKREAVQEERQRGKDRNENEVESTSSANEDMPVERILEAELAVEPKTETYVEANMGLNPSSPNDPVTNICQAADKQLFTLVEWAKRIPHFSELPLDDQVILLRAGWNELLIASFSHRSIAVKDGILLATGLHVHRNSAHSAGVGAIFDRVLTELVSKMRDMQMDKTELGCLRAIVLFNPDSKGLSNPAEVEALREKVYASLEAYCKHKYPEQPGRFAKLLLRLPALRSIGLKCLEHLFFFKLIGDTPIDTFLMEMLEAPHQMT
human Vitamin D Receptor (VDR), VDR (gene 7421), sequence (P11473 whole entry, looked up, the tested form may be a part): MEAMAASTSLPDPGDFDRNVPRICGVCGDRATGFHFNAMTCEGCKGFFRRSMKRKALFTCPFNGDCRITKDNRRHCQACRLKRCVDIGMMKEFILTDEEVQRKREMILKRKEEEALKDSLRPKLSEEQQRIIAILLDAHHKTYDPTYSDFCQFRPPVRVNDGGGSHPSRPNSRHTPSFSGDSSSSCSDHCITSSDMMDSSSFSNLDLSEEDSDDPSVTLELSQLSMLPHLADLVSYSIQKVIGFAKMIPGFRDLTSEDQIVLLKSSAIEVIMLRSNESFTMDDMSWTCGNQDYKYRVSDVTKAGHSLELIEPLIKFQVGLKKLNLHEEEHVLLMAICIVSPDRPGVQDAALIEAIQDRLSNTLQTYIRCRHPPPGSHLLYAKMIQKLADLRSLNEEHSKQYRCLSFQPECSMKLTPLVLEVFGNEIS

N#CCC#N
inactive: [3] | [4]
active: [1] 43.1 µM | [2] 10.3 µM

CCOCn1c(-c2ccc(Cl)cc2)c(C#N)c(Br)c1C(F)(F)F
inactive: [1] | [2] | [3] | [4]

C#CCOC(=O)/C=C(C)/C=C/CC(C)CCCC(C)C (stereo unspecified)
inactive: [6] | [11] | [4] | [13] | [17] | [18] | [19]
active: [1] 14.1 µM | [2] 3.9 µM | [5] 6.38 µM | [7] 36.8 µM | [8] 13.4 µM | [9] 28.1 µM | [10] 0.0524 µM | [12] 32.1 µM | [14] 39.8 µM | [15] 20 µM | [16] 33.2 µM | [20] 31.5 µM

c1ccc2c(c1)Oc1ccccc1O2
inactive: [1] | [2] | [4]

CC(C)(C)c1ccc(CCOc2ncnc3ccccc23)cc1
inactive: [1] | [2] | [4]

O=CCCl
inactive: [1] | [2] | [3] | [4]

CCCCN(CCCC)C(=S)S
inactive: [1] | [2] | [3] | [4]

CC[N+](CC)(CC)CC
inactive: [1] | [2] | [3] | [4]

Cc1cc(SCc2sc(-c3ccc(C(F)(F)F)c(F)c3)nc2C)ccc1OCC(=O)O
inactive: [1] | [2] | [3] | [4]

CC(F)(F)CC(F)(F)F
inactive: [1] | [2] | [3] | [4]

O=S1OC[C@@H]2[C@H](CO1)[C@]1(Cl)C(Cl)=C(Cl)[C@@]2(Cl)C1(Cl)Cl (stereo partly specified)
inactive: [1] | [2] | [3] | [4]

O=NN1CCCCCC1
inactive: [1] | [2] | [3] | [4]

O=C(O)COc1ccc(Cl)cc1
inactive: [1] | [2] | [3] | [4]

CC(C)(C1CCC(O)CC1)C1CCC(O)CC1 (stereo unspecified)
inactive: [1] | [2] | [4]

CCCSP(=S)(OCC)Oc1ccc(Cl)cc1Cl (stereo unspecified)
inactive: [1] | [4]
active: [2] 27 µM

O=C(NC(=O)c1c(F)cccc1F)Nc1cc(Cl)c(OC(F)(F)C(F)C(F)(F)F)cc1Cl (stereo unspecified)
inactive: [1] | [2] | [3] | [4]

CC1(C)COP(Oc2ccccc2)OC1
inactive: [1] | [2] | [4]

CN(N=O)c1ccc([N+](=O)[O-])cc1
inactive: [1] | [2] | [3] | [4]

C=C(C)C(=O)OCCCCOC(=O)C(=C)C
inactive: [1] | [2] | [4]

COC(=O)c1cc(Oc2ccc(Cl)cc2Cl)ccc1[N+](=O)[O-]
inactive: [1] | [2] | [3] | [4]

CCOC(=O)CCN(SN(C)C(=O)Oc1cccc2c1OC(C)(C)C2)C(C)C
inactive: [1] | [6] | [11] | [12] | [13] | [16] | [17] | [18] | [19] | [20]
active: [2] 37.8 µM | [5] 20 µM | [7] 27.1 µM | [8] 31.6 µM | [9] 14.2 µM | [10] 3.97 µM | [14] 20 µM | [15] 23.2 µM

OCC(c1ccc(Cl)cc1)c1ccc(Cl)cc1
inactive: [1] | [2] | [3] | [4]

ClCc1ccccc1CCl
active: [1] 57.4 µM
inactive: [2] | [3] | [4]

NC(=O)c1ccc(N)nc1
inactive: [1] | [3]

O=S(=O)(C(Cl)(Cl)Cl)C(Cl)(Cl)Cl
active: [2] 20 µM | [5] 1.86 µM | [6] 3.32 µM | [7] 1.9 µM | [8] 1.16 µM | [9] 0.852 µM | [10] 5.32 µM | [11] 3.82 µM | [12] 1.12 µM | [13] 7.31 µM | [14] 4.25 µM | [15] 1.1 µM | [16] 0.932 µM | [17] 4.45 µM | [18] 10.1 µM | [19] 1.45 µM | [20] 0.327 µM
inactive: [1] | [4]
